Data published in PubChem BioAssay (EPA / NIEHS).
Results filed as inconclusive are left out. Calls of active or inactive are those of the source. How the source made its calls, unless noted: active means hit-call score of the fitted dose curve at least 0.9, where 1 is the maximum; inactive means score below 0.9.

Columns and labels:
[1] = CCTE_Shafer_MEA_acute_network_burst_percentage: CCTE's Neural Acute Assay for Percentage of Network Bursts, Shafer Lab (AID 2284022);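 further: curves fitted for loss so actives lower network burst percentage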
How it was run: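 Cortical neurons from rat were grown over microelectrode arrays and used on day 13 or 15 in vitro. Wells with at least 10 active electrodes received test chemical at 0.03-40 uM. Activity during 40 min of exposure was compared with the preceding 40-min baseline.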

[2] = CCTE_Shafer_MEA_acute_cross_correlation_area: CCTE's Neural Acute Assay for Area of Cross Correlation, Shafer Lab (AID 2284024);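 further: area under pooled inter-electrode spike cross-correlation near zero lag as percent change from own baseline; curves fitted for loss of cross-correlation area so actives lower synchrony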
How it was run: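 Acute exposure of mature rat cortical networks (day 13 or 15 post-plating) to 0.03-40 uM compound. Spontaneous spiking on MEA, 40 min pre- and post-dose at 37 C.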

[3] = CCTE_Shafer_MEA_acute_cross_correlation_HWHM: CCTE's Neural Acute Assay for Cross Correlation at Half Width at Half Maximum, Shafer Lab (AID 2284026);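 further: percent change per well from pre-dose baseline in spike cross-correlogram half width; hits are a decrease in cross-correlogram half width relative to DMSO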
How it was run: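 Primary cortex (rat), MEA, DIV 13/15; compound 0.03-40 uM; 40 min pre + 40 min post at 37 C; spike threshold 8x rms; wells need ≥10 active electrodes; endpoint = % change in cross-correlogram HWHM vs baseline, DMSO negative control.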

[4] = CCTE_Shafer_MEA_acute_synchrony_index: CCTE's Neural Acute Assay for Synchrony, Shafer Lab (AID 2284027);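 further: network synchrony index of spontaneous spiking in primary rat cortical neurons on MEAs; fitted for loss of signal so actives lower synchrony relative to DMSO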
How it was run: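 Primary rat cortical neurons on 48-well MEAs, dosed at 0.03–40 uM on DIV 13 or 15. Spikes are recorded for 40 min at 37C before and after exposure, and synchrony index (0–1) is expressed as percent change from baseline per well.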

[5] = molecular target: Estrogen receptor (Homo sapiens) (UniProt P03372); experiment: CCTE_Deisenroth_AIME_384WELL_LUC_Active: CCTE's 384-well Estrogen Receptor Transactivation Assay with AIME metabolic competence (ERTA luciferase; metabolism positive), Deisenroth Lab (AID 2284030; active means hit-call score of the fitted dose curve at least 0.9, where 1 is the maximum)
Sequence of Estrogen receptor (Homo sapiens) (P03372 whole entry, looked up): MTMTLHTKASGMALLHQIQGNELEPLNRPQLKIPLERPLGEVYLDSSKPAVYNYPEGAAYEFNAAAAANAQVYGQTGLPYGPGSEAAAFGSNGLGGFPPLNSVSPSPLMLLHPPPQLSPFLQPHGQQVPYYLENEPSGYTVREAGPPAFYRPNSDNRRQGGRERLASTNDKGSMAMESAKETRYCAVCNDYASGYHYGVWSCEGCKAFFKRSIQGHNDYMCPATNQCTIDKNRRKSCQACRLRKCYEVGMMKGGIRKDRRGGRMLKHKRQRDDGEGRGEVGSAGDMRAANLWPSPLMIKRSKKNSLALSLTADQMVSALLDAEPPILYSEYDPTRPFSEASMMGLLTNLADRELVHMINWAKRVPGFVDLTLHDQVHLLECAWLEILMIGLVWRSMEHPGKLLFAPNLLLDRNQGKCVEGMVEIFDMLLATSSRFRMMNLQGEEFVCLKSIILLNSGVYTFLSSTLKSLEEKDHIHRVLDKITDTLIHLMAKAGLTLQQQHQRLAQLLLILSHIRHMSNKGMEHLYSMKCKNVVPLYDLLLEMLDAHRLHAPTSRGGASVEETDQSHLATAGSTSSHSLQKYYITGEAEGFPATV
How it was run: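 In this metabolism-positive format, a 2-hour exposure to alginate-immobilized rat S9 precedes a 24 hour luciferase transactivation readout in VM7Luc4E2 cells. Dosing spans 10 concentrations from 0.002 to 200 uM.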

[6] = CCTE_Shafer_MEA_dev_firing_rate_mean: CCTE's Neural Network Formation Assay for Mean Firing Rate, Shafer Lab (AID 2284031)
How it was run: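 Primary rat cortical neurons on 48-well MEA plates, exposed from plating day 0 with dosing renewed on DIV 5 and 9. Mean well firing rate over active electrodes, recorded days 5, 7, 9, 12, summarised as trapezoidal AUC.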

[7] = CCTE_Deisenroth_AIME_384WELL_CTox_Active: Cytotoxicity Assessment (CTOX) in CCTE's 384-well Estrogen Receptor Transactivation Assay with AIME metabolic competence (metabolism positive), Deisenroth Lab (AID 2284037; active means hit-call score of the fitted dose curve at least 0.9, where 1 is the maximum;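 further: chemicals first conditioned 2 h by alginate-bound induced rat liver S9 before cells; activity means signal loss indicating cell death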)
How it was run: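 Cytotoxicity in VM7Luc4E2 breast cells, 24 hour, measured as protease-substrate fluorescence loss, after 2-hour metabolic conditioning with induced rat hepatic S9 in alginate microspheres. Concentrations 0.002 - 200 uM, 10 points, bidirectional fitting.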

[8] = molecular target: Estrogen receptor (Homo sapiens) (UniProt P03372); experiment: CCTE_Deisenroth_AIME_384WELL_LUC_Inactive: CCTE's 384-well Estrogen Receptor Transactivation Assay without AIME metabolic competence (ERTA luciferase; metabolism negative), Deisenroth Lab (AID 2284038; active means hit-call score of the fitted dose curve at least 0.9, where 1 is the maximum;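 further: VM7Luc4E2 breast cells given medium preincubated 2 h with S9-free microspheres; hits raise estrogen receptor luciferase signal so potencies reflect agonists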)
How it was run: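 Metabolism-negative mode: chemicals (10-point, 0.002–200 uM) held 2 h with alginate-water microspheres, then conditioned medium applied to VM7Luc4E2 cells for 24 h. Luciferase induction referenced to 17beta-estradiol.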

[9] = CCTE_Deisenroth_AIME_384WELL_CTox_Inactive: Cytotoxicity Assessment (CTOX) in CCTE's 384-well Estrogen Receptor Transactivation Assay without AIME metabolic competence (metabolism negative), Deisenroth Lab (AID 2284039; active means hit-call score of the fitted dose curve at least 0.9, where 1 is the maximum;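 further: cell viability via live-cell protease substrate cleaved to fluorescent probe; cells exposed 24 h to medium preincubated 2 h with alginate-water beads without S9; loss of fluorescence signal means loss of viability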)
How it was run: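 Fluorescence from a live-cell protease substrate, read after 24 h in VM7Luc4E2 cells, indicated viability. Test medium came from a 2 h AIME step without hepatic S9 (alginate-water microspheres); concentrations spanned 0.002 - 200 uM, single technical replicate per run.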

[10] = CCTE_Shafer_MEA_dev_active_electrodes_number: CCTE's Neural Network Formation Assay for Number of Active Electrodes, Shafer Lab (AID 2284040; active means hit-call score of the fitted dose curve at least 0.9, where 1 is the maximum)
How it was run: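 Primary rat cortical neurons on 16-electrode MEA wells, exposed from day 0 through day 12 with compound renewed at DIV 5 and 9 feeds. Active electrodes (mean firing ≥5 spikes/min) counted at DIV 5, 7, 9, 12; trapezoidal AUC across days, loss-of-signal versus DMSO.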

[11] = molecular target: Estrogen receptor (Homo sapiens) (UniProt P03372); experiment: CCTE_Deisenroth_AIME_384WELL_LUC_Shift: CCTE's 384-well Estrogen Receptor Transactivation Assay with AIME metabolic competence data shift (ERTA luciferase; difference in metabolism positive and negative), Deisenroth Lab (AID 2284041);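 further: shift is response with S9 minus without S9 so positive means metabolism raised ER signal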
How it was run: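 Test chemicals (0.002–200 uM, 10-point) were pre-incubated 2 h with alginate microspheres containing phenobarbital/beta-naphthoflavone-induced male Sprague Dawley rat liver S9 or water, then medium was transferred to VM7Luc4E2 cells for 24 h luciferase readout; shift = S9-positive minus S9-negative normalized response.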

[12] = CCTE_Shafer_MEA_dev_burst_rate: CCTE's Neural Network Formation Assay for Burst Rate, Shafer Lab (AID 2284042)
How it was run: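 Developmental network assay measuring how 12-day exposure of rat cortical neuron cultures alters bursting on extracellular MEA recordings. Values are AUC of well-mean burst rate across four recording days, relative to DMSO vehicle.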

[13] = CCTE_Shafer_MEA_dev_bursting_electrodes_number: CCTE's Neural Network Formation Assay for Number of Bursting Electrodes, Shafer Lab (AID 2284043; active means hit-call score of the fitted dose curve at least 0.9, where 1 is the maximum)
How it was run: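 Read-out is the per-well number of electrodes bursting at least once every 2 minutes, recorded on days 5, 7, 9 and 12 and collapsed by trapezoidal area under the curve. Cultures were primary rat cortical neurons on MEA plates, treated continuously from plating.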

[14] = CCTE_Shafer_MEA_dev_per_burst_interspike_interval: CCTE's Neural Network Formation Assay for Burst Interspike Interval, Shafer Lab (AID 2284044);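 further: mean spike spacing inside bursts as AUC over recordings on days 5 7 9 12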
How it was run: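 Developmental network-formation MEA in primary rat cortical cultures with exposure spanning days 0–12. Within-burst ISI is averaged per well and integrated across recording days by area under the curve, with DMSO as negative control baseline.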

[15] = CCTE_Shafer_MEA_dev_burst_duration_mean: CCTE's Neural Network Formation Assay for Mean Burst Duration, Shafer Lab (AID 2284045)
How it was run: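 Read-out: average first-to-last-spike interval within single-electrode bursts, averaged over bursting electrodes per well, then summarised as area under the curve across days 5, 7, 9 and 12. Developing rat cortical networks were exposed from day 0.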

[16] = CCTE_Shafer_MEA_dev_interburst_interval_mean: CCTE's Neural Network Formation Assay for Mean Interburst Interval, Shafer Lab (AID 2284046);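 further: well-mean interburst interval of bursting electrodes as AUC over four recording days; curve fitted for decrease in interburst interval relative to DMSO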
How it was run: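 Network formation assay in primary rat cortical cultures, exposed from DIV 0 to 12. Mean interburst interval per well, integrated as AUC over four recordings.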

[17] = CCTE_Shafer_MEA_dev_network_spike_number: CCTE's Neural Network Formation Assay for Number of Network Spikes, Shafer Lab (AID 2284048);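 further: synchronized bursts across electrodes counted on days 5 7 9 12 and integrated as AUC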
How it was run: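 Developing networks of primary rat cortical neurons are treated over 12 days starting at plating, with media and compound fully replaced on DIV 5 and 9. Network spike counts from four recording days are integrated as trapezoidal AUC.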

[18] = CCTE_Shafer_MEA_dev_network_spike_peak: CCTE's Neural Network Formation Assay for Mean Number of Electrodes in Network Spike, Shafer Lab (AID 2284049);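 on AC50: fitted for loss of signal meaning fewer electrodes in network spikes than DMSO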
How it was run: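 Rat cortical primary culture, 1.5 x 10^5 cells/well, 48-well MEA (16 electrodes/well). Dosing day 0 through DIV 12, full media/compound exchange DIV 5, 9. AxIS adaptive spike detection; AUC over days 5/7/9/12; loss-of-signal vs DMSO.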

[19] = CCTE_Shafer_MEA_dev_spike_duration_mean: CCTE's Neural Network Formation Assay for Mean Spike Duration, Shafer Lab (AID 2284051);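 further: mean network spike duration pooled as area under curve over DIV 5 to 12 recordings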
How it was run: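 With DMSO as baseline, loss of mean network spike duration was scored from extracellular recordings of rat cortical neurons on MEA plates. Exposure spanned plating to DIV 12; the four recording days were collapsed into one AUC value.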

Measured: AC50

CCCCC(CC)COP(=O)(Oc1ccccc1)Oc1ccccc1 (stereo not drawn)
active: [3] 10.3 µM | [4] 22.1 µM | [5] 34.1 µM | [18] 1.67 µM
inactive: all other assays above

ClC(Cl)c1ccccc1
inactive: [5] | [7] | [8] | [9] | [11]

CCCCN(CCCC)SN(C)C(=O)Oc1cccc2c1OC(C)(C)C2
inactive: [5] | [7] | [8] | [9] | [11]

CCC1(c2ccccc2)C(=O)N=C(O)NC1=O (stereo not drawn)
not listed: [5] | [7] | [8] | [9] | [11] | [13]
inactive: all other assays above

CCOC(=O)c1ccccc1C(=O)OCC
inactive: [5] | [7] | [8] | [9]
active: [11] 45.2 µM

OCC1CO1 (stereo not drawn)
inactive: [5] | [7] | [8] | [9] | [11]

COCCOCCO
inactive: [1] | [2] | [3] | [4] | [5] | [8] | [9] | [11]

Nc1cc2c3c(c1)C(c1ccccc1)=N[C@@H](NC(=O)c1cccnc1)C(=O)N3CC2
active: [11] 39.4 µM
inactive: [5] | [7] | [8]

CC(Cl)(Cl)C(=O)O
inactive: [1] | [2] | [3] | [4] | [5] | [8] | [11]

CCOP(=S)(Oc1ccc([N+](=O)[O-])cc1)c1ccccc1 (stereo not drawn)
inactive: [1] | [2] | [3] | [4] | [9] | [11]
active: [5] 19.6 µM | [8] 15.5 µM

CCCCN(CC)C(=O)SCCC
inactive: [5] | [7] | [8] | [9] | [11]

c1ccc2c(c1)Nc1ccccc1S2
inactive: [2] | [7] | [9] | [11]
active: [1] 20 µM | [3] 36.9 µM | [4] 20 µM | [5] 41.3 µM | [8] 27.7 µM
